The source made the active and inactive calls. Unless noted, the rule behind the calls is not given here.
Columns and labels:
[1] = system: Wnt5a (protein binding on small-molecule microarray); experiment: small molecules binding Wnt5a protein – biophysical, small-molecule microarray, 635/667 nm fluorescence, primary screen (AID 1142); conditions: 635 nm fluorescence, higher = more signal;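 note: fluorescence read at 667 nm with signal to noise per printed feature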
[2] = ATP-based viability of Huh7 replicon cells – cell-based, CellTiter-Glo luminescence, basal, 48 h, cytotoxicity control for HCV replication inhibitor project, primary screen (AID 1143); conditions: higher = more signal, called active from +8 up or from −8 down;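 note: Huh7 hepatoma cells carrying a hepatitis C replication reporter with no stimulus; test concentration not given here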
[3] = Pseudomonas biofilm growth suppression – PAO1 strain, BacTiter-Glo luminescence, LB-PBS, primary screen (AID 1144); conditions: P. aeruginosa PAO1 biofilm, 12 h, higher = more signal
[4] = basal CRE-LacZ reporter activity in PC12 – cell-based, unstimulated, primary screen (AID 1145); conditions: no forskolin, luminescence, 4.5 h, higher = more signal, called active from +8 up or from −8 down
[5] = forskolin-driven CRE-LacZ activity in PC12 – cell-based, CRE-LacZ reporter, forskolin-stimulated, primary screen (AID 1146); conditions: luminescence, 4.5 h, higher = more signal, called active from +8 up or from −8 down;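 note: PC12 cells with 6xCRE LacZ reporter stimulated by forskolin 10 µM; beta-galactosidase reporter signal reflecting CREB driven transcription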
[6] = target: Streptavidin (Streptomyces avidinii) (UniProt P22629); experiment: compounds binding control protein streptavidin – biophysical, small-molecule microarray, 635/667 nm fluorescence, artefact control for SMM compound annotation, primary screen (AID 1147); conditions: higher = more signal;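 note: signal reflects streptavidin binding to arrayed compounds as a control protein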
[7] = probe aInhba binding on compound microarray – biochemical, small-molecule microarray, 635/667 nm fluorescence, primary screen (AID 1148); conditions: higher = more signal;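 note: score merges 667nm spot fluorescence with signal-to-noise for antibody binding to printed compounds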
Torsin-1A (Homo sapiens) [8] = target: Torsin-1A (Homo sapiens) (UniProt O14656); experiment: TOR1A wild-type binding on microarray – cell lysate, small-molecule microarray, lysate, 635/667 nm, primary screen (AID 1149); conditions: COS7 hTOR1A-WT lysate, 635 nm fluorescence, higher = more signal
Torsin-1A (Homo sapiens) [9] = target: Torsin-1A (Homo sapiens) (UniProt O14656); experiment: torsin A mutant lysate binding on microarrays – cell lysate, small-molecule microarray, COS7 lysate, 635/667 nm fluorescence, primary screen (AID 1150); conditions: COS7 hTOR1A mutant lysate, 635 nm fluorescence, higher = more signal;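 note: score pools 667 nm emission and signal to noise measuring lysate protein binding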
[10] = system: Sonic hedgehog protein (Shh); experiment: Sonic hedgehog microarray binding compounds – biochemical, small-molecule microarray, 635/667 nm fluorescence, primary screen (AID 1151); conditions: 635 nm fluorescence, higher = more signal;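 note: Shh protein binding to compounds spotted on small-molecule microarray slides; score combines spot fluorescence intensity with signal-to-noise across triplicate slides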
[11] = optical density shifts of acrAB sulA E. coli – strain DRC41, OD650, 48 h, E. coli filamentation inducer project, primary screen (AID 1152); conditions: higher = more signal, called active from +8 up or from −8 down;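 note: E. coli MC1000 strain DRC41 lacking acrAB efflux pump and sulA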
[12] = probe aLefty1 binding on compound microarray – biochemical, small-molecule microarray, 635/667 nm fluorescence, primary screen (AID 1153); conditions: higher = more signal;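 note: score merges spot fluorescence with signal-to-noise ratio from the scanned slide images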
[13] = plasmodial surface anion channel blockers, osmotic lysis – cell-based, P. falciparum Indochina, OD700, 1 h, primary screen (AID 1154); conditions: P. falciparum Indochina infected RBC osmotic lysis, higher = more signal, called active from +8 up or from −8 down
[14] = plasmodial surface anion channel blockers, osmotic lysis – cell-based, P. falciparum Indochina, OD700, 2 h, primary screen (AID 1155);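 note: lysis reports solute entry through the parasite surface anion channel PSAC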; conditions: P. falciparum Indochina infected erythrocytes, higher = more signal, called active from +8 up or from −8 down
[15] = changes in parasitized red cell lysis, either direction – P. falciparum Indochina, OD700, 3 h, PSAC antagonist project, primary screen (AID 1156); conditions: P. falciparum-infected erythrocytes, osmotic lysis, higher = more signal, called active from +8 up or from −8 down
[16] = plasmodial surface anion channel blockers, osmotic lysis – cell-based, P. falciparum Indochina, OD700, 18 h, primary screen (AID 1157); conditions: P. falciparum Indochina infected erythrocytes, osmotic lysis OD700, 18 h; higher = more signal, called active from +8 up or from −8 down
[17] = S6 kinase pathway phospho-S6 level changes – cell-based, A549, cytoblot, luminescence, serum-stimulated, primary screen (AID 1158); conditions: 5 h, higher = more signal;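 note: serum-stimulated A549 lung adenocarcinoma cells; signal is phosphorylated S6 detected by cytoblot immunostaining with HRP secondary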
[18] = target: NADPH oxidase 2 (Homo sapiens) (UniProt P04839); experiment: compounds shifting NOX2 Amplex Red fluorescence – cell-based, HEK293-NOX2, PMA-stimulated, NOX inhibitor project, primary screen (AID 1159); conditions: 45 min, higher = more signal, called active from +8 up or from −8 down; note: test concentration not given here
[19] = target: NADPH oxidase 4 (Homo sapiens) (UniProt Q9NPH5); experiment: compounds shifting NOX4 Amplex Red fluorescence – cell-based, HEK293-NOX4, tetracycline-induced, NOX inhibitor project, primary screen (AID 1160); conditions: HEK293-NOX4, Amplex Red H2O2 fluorescence, 45 min; higher = more signal, called active from +8 up or from −8 down
[20] = target: NADPH oxidase 5 (Homo sapiens) (UniProt Q96PH1); experiment: compounds shifting NOX5 Amplex Red fluorescence – cell-based, HEK293-NOX5, NOX inhibitor project, primary screen (AID 1161); conditions: HEK293-NOX5, ionomycin, 45 min, higher = more signal
Chain of NADPH oxidase 5 (Homo sapiens) (Q96PH1 whole entry, looked up): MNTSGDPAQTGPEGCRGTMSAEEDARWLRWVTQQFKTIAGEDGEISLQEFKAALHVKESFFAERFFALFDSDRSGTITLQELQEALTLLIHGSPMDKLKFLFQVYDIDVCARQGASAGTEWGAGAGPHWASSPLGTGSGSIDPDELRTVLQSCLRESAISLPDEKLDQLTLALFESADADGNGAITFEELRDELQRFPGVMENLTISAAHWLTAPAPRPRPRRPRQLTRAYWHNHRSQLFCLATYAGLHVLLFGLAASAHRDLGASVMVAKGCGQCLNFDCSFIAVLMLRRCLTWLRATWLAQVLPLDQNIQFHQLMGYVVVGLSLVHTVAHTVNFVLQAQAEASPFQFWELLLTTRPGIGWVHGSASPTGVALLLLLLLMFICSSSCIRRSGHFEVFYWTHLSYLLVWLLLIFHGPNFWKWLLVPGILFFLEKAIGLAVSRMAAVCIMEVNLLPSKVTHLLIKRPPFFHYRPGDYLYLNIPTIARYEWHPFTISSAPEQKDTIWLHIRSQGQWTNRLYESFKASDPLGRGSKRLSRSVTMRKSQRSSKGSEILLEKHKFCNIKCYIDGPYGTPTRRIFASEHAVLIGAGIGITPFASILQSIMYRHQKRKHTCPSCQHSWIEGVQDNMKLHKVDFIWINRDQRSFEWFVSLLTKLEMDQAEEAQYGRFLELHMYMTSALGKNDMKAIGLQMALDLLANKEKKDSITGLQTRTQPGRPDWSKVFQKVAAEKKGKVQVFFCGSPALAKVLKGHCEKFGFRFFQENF

Chain of NADPH oxidase 4 (Homo sapiens) (Q9NPH5 whole entry, looked up): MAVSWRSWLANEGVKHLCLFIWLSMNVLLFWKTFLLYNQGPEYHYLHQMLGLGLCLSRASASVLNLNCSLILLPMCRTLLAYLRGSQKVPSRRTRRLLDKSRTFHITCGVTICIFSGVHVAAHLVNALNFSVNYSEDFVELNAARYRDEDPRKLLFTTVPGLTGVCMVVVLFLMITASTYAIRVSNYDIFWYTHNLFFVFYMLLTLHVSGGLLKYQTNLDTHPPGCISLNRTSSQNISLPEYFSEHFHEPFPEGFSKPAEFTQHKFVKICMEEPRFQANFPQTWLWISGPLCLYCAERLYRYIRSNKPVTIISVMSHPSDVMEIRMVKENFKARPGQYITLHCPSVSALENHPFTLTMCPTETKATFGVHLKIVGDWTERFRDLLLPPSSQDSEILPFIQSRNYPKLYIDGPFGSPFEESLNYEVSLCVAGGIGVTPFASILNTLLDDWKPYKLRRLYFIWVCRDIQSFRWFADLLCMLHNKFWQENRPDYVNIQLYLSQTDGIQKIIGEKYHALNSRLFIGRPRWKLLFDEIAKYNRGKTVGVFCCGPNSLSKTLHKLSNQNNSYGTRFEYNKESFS
Chain of Torsin-1A (Homo sapiens) (O14656 whole entry, looked up): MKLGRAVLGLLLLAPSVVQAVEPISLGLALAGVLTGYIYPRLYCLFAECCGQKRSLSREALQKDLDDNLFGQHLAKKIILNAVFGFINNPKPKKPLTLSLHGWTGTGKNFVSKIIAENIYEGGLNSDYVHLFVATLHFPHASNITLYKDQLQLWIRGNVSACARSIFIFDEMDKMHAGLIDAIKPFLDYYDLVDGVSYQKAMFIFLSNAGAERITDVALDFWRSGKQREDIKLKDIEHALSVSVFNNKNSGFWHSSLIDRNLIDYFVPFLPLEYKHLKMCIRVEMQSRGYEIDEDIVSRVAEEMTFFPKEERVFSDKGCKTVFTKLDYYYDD
Chain of Streptavidin (Streptomyces avidinii) (P22629 whole entry, looked up): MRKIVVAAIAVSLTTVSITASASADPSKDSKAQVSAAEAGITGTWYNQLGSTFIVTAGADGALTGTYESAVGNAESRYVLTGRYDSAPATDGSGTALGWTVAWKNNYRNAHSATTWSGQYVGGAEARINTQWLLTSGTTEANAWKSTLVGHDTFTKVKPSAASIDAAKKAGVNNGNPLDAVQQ
Chain of NADPH oxidase 2 (Homo sapiens) (P04839 whole entry, looked up): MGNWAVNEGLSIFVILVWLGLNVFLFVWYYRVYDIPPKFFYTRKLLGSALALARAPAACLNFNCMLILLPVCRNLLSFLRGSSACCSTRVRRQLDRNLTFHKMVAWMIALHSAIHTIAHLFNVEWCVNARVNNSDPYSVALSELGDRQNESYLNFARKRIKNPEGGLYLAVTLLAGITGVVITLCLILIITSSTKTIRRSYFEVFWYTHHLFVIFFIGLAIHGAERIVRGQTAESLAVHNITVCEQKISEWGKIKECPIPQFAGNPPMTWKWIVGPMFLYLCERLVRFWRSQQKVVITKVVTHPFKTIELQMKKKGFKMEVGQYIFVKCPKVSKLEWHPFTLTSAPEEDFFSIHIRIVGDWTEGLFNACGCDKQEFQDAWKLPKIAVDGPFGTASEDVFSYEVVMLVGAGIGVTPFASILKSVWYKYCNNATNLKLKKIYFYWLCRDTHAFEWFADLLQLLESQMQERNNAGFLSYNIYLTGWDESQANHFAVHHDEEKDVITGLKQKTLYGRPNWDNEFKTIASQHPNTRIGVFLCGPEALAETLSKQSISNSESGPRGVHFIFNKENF

C[C@H]1C2=C3C(CC[C@H]4C(OCc5ccc(F)cc5C(F)(F)F)OC[C@](C)([C@@H]34)N(C(=O)OC(C)(C)C)C2)C2COC(=O)OCC21 (stereo not given in full)
composite z-score [1]: 0.163 | z-score [2]: -1.13 (inactive) | z-score [3]: -0.318 (inactive) | z-score [4]: 0.201 (inactive) | z-score [5]: 0.796 (inactive) | composite z-score [6]: 1.29 | composite z-score [7]: 0.0992 | composite z-score (Torsin-1A (Homo sapiens) [8]): 0.639 | composite z-score (Torsin-1A (Homo sapiens) [9]): 0.988 | composite z-score [10]: -0.789 | z-score [11]: -2.42 (inactive) | composite z-score [12]: 0.739 | z-score [13]: 2.68 (inactive) | z-score [14]: 0.368 (inactive) | z-score [15]: 1.19 (inactive) | z-score [16]: 1.11 (inactive) | z-score [17]: -0.139 | z-score [18]: -0.0545 (inactive) | z-score [19]: -2.17 (inactive) | z-score [20]: -1.09

CCOC(=O)C[C@H]1[C@H](OC(=O)c2ccc(C(=O)c3ccccc3)cc2)[C@@H](NC(=O)c2ccc3ccccc3c2)c2cc(OCCCO)ccc2N1C(=O)c1ccccc1
composite z-score [1]: 0.173 | z-score [2]: -0.0506 (inactive) | z-score [3]: -0.0382 (inactive) | z-score [4]: 0.0777 (inactive) | z-score [5]: -0.506 (inactive) | composite z-score [6]: 0.849 | composite z-score [7]: -0.105 | composite z-score (Torsin-1A (Homo sapiens) [8]): 0.196 | composite z-score (Torsin-1A (Homo sapiens) [9]): 0.321 | composite z-score [10]: 0.867 | z-score [11]: -0.558 (inactive) | composite z-score [12]: -0.0134 | z-score [13]: 0.137 (inactive) | z-score [14]: -0.0012 (inactive) | z-score [15]: -0.97 (inactive) | z-score [16]: 0.189 (inactive) | z-score [17]: -0.357 | z-score [18]: 0.311 (inactive) | z-score [19]: 0.945 (inactive) | z-score [20]: 1.06

C=CCNC(=O)[C@@H]1[C@H]2C(=O)O[C@H](c3ccccc3)[C@H](c3ccccc3)N2[C@H](c2ccc(OCCO)cc2)[C@@]12C(=O)N(C(=O)OCCOC)c1ccc(C#CC3=CCCCC3)cc12
composite z-score [1]: 0.335 | z-score [2]: -2.81 (inactive) | z-score [3]: 0.576 (inactive) | z-score [4]: 0.2 (inactive) | z-score [5]: 0.886 (inactive) | composite z-score [6]: 0.902 | composite z-score [7]: 0.104 | composite z-score (Torsin-1A (Homo sapiens) [8]): 0.694 | composite z-score (Torsin-1A (Homo sapiens) [9]): 0.823 | composite z-score [10]: 1.46 | z-score [11]: -0.892 (inactive) | composite z-score [12]: 0.173 | z-score [13]: 6.2 (inactive) | z-score [14]: 2.12 (inactive) | z-score [15]: 0.669 (inactive) | z-score [16]: 1.46 (inactive) | z-score [17]: 0.0846 | z-score [18]: 1.13 (inactive) | z-score [19]: -0.0729 (inactive) | z-score [20]: 1.69

C=C(CCCC)/C(=C/C[C@@H](OC(=O)c1ccncc1)c1cccc(OCCO)c1)c1cnc2ccccc2c1
composite z-score [1]: 1.25 | z-score [2]: -3.08 (inactive) | z-score [3]: -0.772 (inactive) | z-score [4]: 3.22 (inactive) | z-score [5]: 0.644 (inactive) | composite z-score [6]: 1.49 | composite z-score [7]: 0.194 | composite z-score (Torsin-1A (Homo sapiens) [8]): 1.22 | composite z-score (Torsin-1A (Homo sapiens) [9]): 0.0816 | composite z-score [10]: 2.09 | z-score [11]: 0.0513 (inactive) | composite z-score [12]: 0.284 | z-score [13]: 19.1 (active) | z-score [14]: 3.53 (inactive) | z-score [15]: 0.902 (inactive) | z-score [16]: 1.12 (inactive) | z-score [17]: 0.462 | z-score [18]: -1.21 (inactive) | z-score [19]: -0.36 (inactive) | z-score [20]: -0.509

O=C1NC(=O)C2C1C=CC(C(O)c1ccc3c(c1)OCO3)N2Nc1ccccn1 (stereo not given)
composite z-score [1]: 0.141 | z-score [2]: -0.259 (inactive) | z-score [3]: -1.72 (inactive) | z-score [4]: 1.01 (inactive) | z-score [5]: 0.689 (inactive) | composite z-score [6]: 0.501 | composite z-score [7]: -0.203 | composite z-score (Torsin-1A (Homo sapiens) [8]): 0.546 | composite z-score (Torsin-1A (Homo sapiens) [9]): 0.05 | composite z-score [10]: 0.347 | z-score [11]: -0.0438 (inactive) | composite z-score [12]: -0.112 | z-score [13]: -0.113 (inactive) | z-score [14]: -0.665 (inactive) | z-score [15]: -0.752 (inactive) | z-score [16]: -0.839 (inactive) | z-score [17]: 0.883 | z-score [18]: -1.27 (inactive) | z-score [19]: -3 (inactive) | z-score [20]: -1.73

CCOC(=O)[C@H]1C/C=C/C[C@H](C(=O)OCC)C(=O)O[C@H]2[C@@H](OC)O[C@H](CO)[C@@H](OC(=O)Nc3ccc(OC)cc3)[C@@H]2OC1=O
composite z-score [1]: 0.314 | z-score [2]: -3.41 (inactive) | z-score [3]: 0.29 (inactive) | z-score [4]: 0.484 (inactive) | z-score [5]: 0.106 (inactive) | composite z-score [6]: 0.355 | composite z-score [7]: 0.134 | composite z-score (Torsin-1A (Homo sapiens) [8]): 0.494 | composite z-score (Torsin-1A (Homo sapiens) [9]): 1.64 | composite z-score [10]: 0.733 | z-score [11]: 1.04 (inactive) | composite z-score [12]: 0.104 | z-score [13]: 0.736 (inactive) | z-score [14]: -0.0928 (inactive) | z-score [15]: -0.0986 (inactive) | z-score [16]: 0.385 (inactive) | z-score [17]: -0.0056 | z-score [18]: -2.43 (inactive) | z-score [19]: -1.29 (inactive) | z-score [20]: -1.99

Cc1ccc(C(C)CC(O)C2C=CC3C(=O)N(c4ccccc4)C(=O)C3N2Nc2ccc(C(C)C)cc2)o1 (stereo not given)
composite z-score [1]: 0.301 | z-score [2]: 0.183 (inactive) | z-score [3]: -0.203 (inactive) | z-score [4]: 0.246 (inactive) | z-score [5]: 0.0702 (inactive) | composite z-score [6]: 1.33 | composite z-score [7]: 0.343 | composite z-score (Torsin-1A (Homo sapiens) [8]): 0.216 | composite z-score (Torsin-1A (Homo sapiens) [9]): 0.715 | composite z-score [10]: 0.154 | z-score [11]: -1.84 (inactive) | composite z-score [12]: 0.629 | z-score [13]: 1.45 (inactive) | z-score [14]: 0.871 (inactive) | z-score [15]: 0.948 (inactive) | z-score [16]: 0.631 (inactive) | z-score [17]: -1.31 | z-score [18]: -0.831 (inactive) | z-score [19]: -2.34 (inactive) | z-score [20]: -3.53

— PubChem BioAssay
